Most compounds without a hit are left out; they make up all but 3.5% or so of the library.
TEAD-YAP block = TEAD-YAP interaction inhibition; inhibition, % at 9.12 µM; actives 1.4% (n = 640,000); AID 1259422; HEK-TIYL cells, TEAD-Gal4/YAP UAS-luciferase luminescence; in the data active = inhibition above about 32%;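 note: 0% = median of test compound wells and 100% = reference inhibitor wells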
FBW7 activator = human FBW7 E3 ligase activation, primary screen; normalized activity (activation), % at 26.1 µM; AlphaScreen FBW7–phospho-cyclin E peptide binding, activator screen; Q969H0; actives 0.13% (n = 650,000); in the data active = normalized activity above about 1.9%;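 note: purified mutant Fbw7 with reduced substrate affinity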
MITF inh = blocks human microphthalmia-associated transcription factor; O75030; AlphaScreen MITF homodimerization, bead proximity signal; inhibition, % at 2.6 µM; actives 0.91% (n = 650,000); AID 1259374; in the data active = inhibition above about 50%;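 note: 0% = vehicle wells with protein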
GPR151 activ = human GPR151 activation; activation, % at 11.2 µM; PathHunter beta-arrestin GPR151 cells, luminescence; AID 1508602; Q8TDV0; actives 1% (n = 650,000); in the data active = activation above about 4.9%;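 note: 0% = median of compound wells and 100% = cells with positive control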
* hit, by the source's call.

`COc1cccc(C2=CC(c3cc(OC)ccc3OC)n3nnnc3N2)c1` (stereo not drawn) gave TEAD-YAP block 50*, FBW7 activator 0, MITF inh 10 and GPR151 activ -2.
For O=C(Nc1cccc(OC(=O)c2cccc(S(=O)(=O)N3CCOCC3)c2)c1)c1ccc(Br)cc1 the results were TEAD-YAP block 35*, FBW7 activator 0, MITF inh 6 and GPR151 activ 1.
c1ccc(CNc2nc(Nc3cccnc3)nc3c2ncn3-c2ccsc2)cc1 was read as TEAD-YAP block 32, FBW7 activator 0, MITF inh 12 and GPR151 activ 0.
Screening CCOc1cc(C2C(C(=O)OC)=CN(Cc3ccc(Cl)cc3)C=C2C(=O)OC)ccc1O returned TEAD-YAP block -4, FBW7 activator 0, MITF inh -2 and GPR151 activ -1.
For O=C1CCCN1C(=S)C(=S)N1CCCC1=O the results were TEAD-YAP block 99*, FBW7 activator -2, MITF inh 21 and GPR151 activ 1.
Screening O=C(CCc1nnc(CCc2c[nH]c3ccccc23)o1)N1CCN(CC2CC2)CC1 returned TEAD-YAP block 7, FBW7 activator 0, MITF inh -7 and GPR151 activ 0.
Screening c1cncc(CNc2nc(NCCN3CCOCC3)c3ncn(C4CCCCC4)c3n2)c1 returned TEAD-YAP block 9, FBW7 activator 0, MITF inh 11 and GPR151 activ 1.
O=C(CCc1nc2ccccc2s1)c1ccccc1 was read as TEAD-YAP block -18, FBW7 activator 2.0*, MITF inh 18 and GPR151 activ 0.
`CC(C)n1cnc2c(NCCc3ccc(O)cc3)nc(Nc3ccc4ncccc4c3)nc21` gave TEAD-YAP block 39*, FBW7 activator 0, MITF inh 4 and GPR151 activ 2.
`CCC(=O)N1CCc2cc(S(=O)(=O)N3CCN(c4ccc(F)cc4)CC3)ccc21` gave TEAD-YAP block 8, FBW7 activator 0, MITF inh 3 and GPR151 activ 2.
CC(=O)OC12CO[C@@H]1C[C@H](O)[C@@]1(C)C(=O)[C@H](O)C3=C(C)[C@@H](OC(=O)[C@H](O)[C@@H](NC(=O)OC(C)(C)C)c4ccccc4)CC(O)([C@@H](OC(=O)c4ccccc4)[C@H]21)C3(C)C (stereo partly drawn) was read as TEAD-YAP block 51*, FBW7 activator 0, MITF inh 8 and GPR151 activ -2.
Screening C=CCNc1nc(N)c(C(N)=NC#N)s1 returned TEAD-YAP block 74*, FBW7 activator 0, MITF inh -1 and GPR151 activ 2.
`COc1ccccc1C(=O)Nc1cccc(N2CCC(NCCSC)CC2)c1` gave TEAD-YAP block 47*, FBW7 activator 0, MITF inh 12 and GPR151 activ -1.
CN=c1scc(-c2ccc(C)c(C)c2)n1/N=C/c1ccc(O)c(O)c1O was read as TEAD-YAP block 70*, FBW7 activator -1, MITF inh 21 and GPR151 activ -2.
For CCN(CC)CCCn1c(-c2ccc(Br)cc2)cn2c3ccccc3nc12 the results were TEAD-YAP block -3, FBW7 activator 2.2*, MITF inh 20 and GPR151 activ 2.
`Cc1cccc(Nc2nc3nonc3nc2Nc2ccc(F)cc2)c1C` gave TEAD-YAP block 35*, FBW7 activator 0, MITF inh 10 and GPR151 activ 1.
O=C(c1cccc(F)c1)N1CCN(Cc2cccc(Oc3ccccc3)c2)CC1 was read as TEAD-YAP block -16, FBW7 activator 0, MITF inh 38 and GPR151 activ 2.
`O=S(=O)(Nc1ccc2c(c1)OCO2)c1ccc(Oc2ccc(Br)cc2)cc1` gave TEAD-YAP block -22, FBW7 activator 0, MITF inh 7 and GPR151 activ 2.
COc1cc2nc(CN3CCCCC3)[nH]c(=O)c2cc1OC was read as TEAD-YAP block 1, FBW7 activator 0, MITF inh 10 and GPR151 activ 1.
N#CS/C=C/C(=O)c1ccccc1 was read as TEAD-YAP block 52*, FBW7 activator 0, MITF inh 2 and GPR151 activ 0.
Cc1csc(-c2cnc3ccc(NCCCO)nn23)c1 was read as TEAD-YAP block 34*, FBW7 activator 0, MITF inh 16 and GPR151 activ 1.
`Nc1nc(Nc2ccccc2)cc(NC2CCN(Cc3ccccc3)CC2)n1` gave TEAD-YAP block -1, FBW7 activator 0, MITF inh 18 and GPR151 activ -1.
For CCC(=O)Nc1ncc2c(n1)CC(c1ccccc1Cl)CC2=O (stereo not drawn) the results were TEAD-YAP block 0, FBW7 activator 0, MITF inh 3 and GPR151 activ 2.
`CCc1ccc(NC(=O)c2ccc(NCc3ccccc3OC)c([N+](=O)[O-])c2)cc1` gave TEAD-YAP block 1, FBW7 activator 0, MITF inh 4 and GPR151 activ 0.
`O=C1CC(c2cccc(Br)c2)c2c(ccc3ccccc23)N1` (stereo not drawn) gave TEAD-YAP block 51*, FBW7 activator 0, MITF inh 5 and GPR151 activ 0.
Screening Cc1cc(=O)[nH]c(SCc2cccc(Oc3ccccc3)c2)n1 returned TEAD-YAP block -2, FBW7 activator 0, MITF inh -7 and GPR151 activ 0.
O=C(Cc1c[nH]c2ccccc12)Nc1nnc(C2CC2)s1 was read as TEAD-YAP block 34*, FBW7 activator 0, MITF inh -1 and GPR151 activ -1.
Screening COc1ccc(CCCC(=O)N/N=C/c2cccc(OC)c2O)cc1C returned TEAD-YAP block 42*, FBW7 activator 0, MITF inh -7 and GPR151 activ 0.
For CC(C)(C)C(=O)N1N=C(c2cccc(NS(C)(=O)=O)c2)CC1c1cccc(F)c1 (stereo not drawn) the results were TEAD-YAP block -6, FBW7 activator 0, MITF inh 10 and GPR151 activ 2.
For OC(CNCc1ccccc1)COc1ccc(Cl)cc1Cl (stereo not drawn) the results were TEAD-YAP block 4, FBW7 activator 0, MITF inh 4 and GPR151 activ 1.
`C=CCNC(=O)C1CC(c2ccc(OC)cc2)NS(=O)(=O)N1C` (stereo not drawn) gave TEAD-YAP block -5, FBW7 activator 0, MITF inh -2 and GPR151 activ 2.
Screening Cc1ccn2cc(CNS(=O)(=O)c3ccc4c(c3)CCCC4)nc2c1 returned TEAD-YAP block 1, FBW7 activator 0, MITF inh 0 and GPR151 activ 1.
`COc1ccc2nc(NC(=O)c3cc([N+](=O)[O-])ccc3Cl)sc2c1` gave TEAD-YAP block 33*, FBW7 activator 0, MITF inh -2 and GPR151 activ -1.
CCOc1ccc(OCC(=O)Nc2ccccc2CC)cc1 was read as TEAD-YAP block -8, FBW7 activator 0, MITF inh 2 and GPR151 activ -1.
For CC(C)C(=O)NC(c1ccc(Cl)cc1)c1ccc2cccnc2c1O (stereo not drawn) the results were TEAD-YAP block 85*, FBW7 activator -2, MITF inh 12 and GPR151 activ 1.
